From PubChem BioAssay
M1 PAM: human M1 muscarinic receptor positive allosteric modulators, primary screen, CHO-K1 cells, Fluo-8 calcium fluorescence, 1536-well; activation, % at 3 µM; actives 0.088% (n = 360,000); CHO-K1 hM1, ACh EC20; 0% = ACh EC20, 100% = maximal ACh; Muscarinic acetylcholine receptor M1 (Homo sapiens), P11229; in the data active = activation above about 19%, passing the limit was not always enough
Target sequence (P11229 whole entry, looked up): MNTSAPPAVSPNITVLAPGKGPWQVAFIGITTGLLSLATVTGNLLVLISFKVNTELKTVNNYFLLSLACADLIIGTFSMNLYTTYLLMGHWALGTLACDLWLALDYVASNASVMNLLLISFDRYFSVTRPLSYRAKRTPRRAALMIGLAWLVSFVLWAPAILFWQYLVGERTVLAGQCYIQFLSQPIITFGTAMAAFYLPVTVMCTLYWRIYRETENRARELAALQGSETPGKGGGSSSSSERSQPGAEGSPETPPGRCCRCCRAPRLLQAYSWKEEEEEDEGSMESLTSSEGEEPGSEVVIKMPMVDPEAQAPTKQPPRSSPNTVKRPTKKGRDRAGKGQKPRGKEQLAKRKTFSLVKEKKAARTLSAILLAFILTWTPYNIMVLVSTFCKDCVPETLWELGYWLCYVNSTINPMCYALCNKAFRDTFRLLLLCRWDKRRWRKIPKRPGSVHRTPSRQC
CHRM1 agonist: human M1 muscarinic receptor agonists, primary screen, Fluo-8 calcium fluorescence, CHO-K1 cells, HTS; AID 588814, 2011; CHO-K1 hM1, agonist mode; 0% DMSO, 100% acetylcholine EC100; actives 0.33% (n = 360,000); activation, % at 3 µM;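 active = activation above the run's mean compound activation plus 3 SD, cut at about 16% in these data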;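 also: peak over basal fluorescence ratio within a 140 s kinetic read after compound addition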
CHO-K1 Ca antag: M1 antagonist counterscreen hit in parental CHO-K1 cells; ATP-induced calcium, Fluo-8 fluorescence; inhibition, % at 3 µM; actives 0.6% (n = 360,000);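 active = inhibition above a per-plate cutoff, the plate's mean sample inhibition plus 3 SD, cut at about 24% in these data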;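 also: 0% = DMSO plus EC80 ATP and 100% = DMSO alone without ATP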
M1 PAM parental: nonselective calcium activators in parental CHO-K1 cells, primary screen, counter-screen for M1 PAM project, cell-based, Fluo-8 calcium fluorescence, full deck, 1536-well. actives 0.02% (n = 360,000). activation, % at 3 µM. AID 602247, 2012. ATP EC20; 0% at ATP EC20, 100% at ATP max;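 active = activation above the run cutoff, the mean activation of all test compounds plus 3 SD, cut at about 40% in these data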;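 also: peak over basal fluorescence ratio in a 140 s read after ATP addition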
M1 antag: human M1 muscarinic receptor antagonists, primary screen, CHO-K1 cells, Fluo-8 calcium fluorescence, 1536-well | Muscarinic acetylcholine receptor M1 (Homo sapiens), P11229 | CHO-K1 hM1, ACh EC80 antagonist | inhibition, % at 3 µM | actives 1.3% (n = 360,000) | AID 588852, 2011;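 active = percent inhibition above its own plate's cutoff, namely the mean of that plate's compound wells plus 3 SD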;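 also: peak over basal fluorescence ratio during 140 s after agonist addition; 0% = ACh EC80 plus DMSO and 100% = DMSO alone without agonist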
M1 ag parental: counter-screen for M1 agonists: effect in parental CHO-K1 cells | Fluo-8 calcium fluorescence; scaled to maximal ATP response, vehicle zero | activation, % at 3 µM | actives 0.48% (n = 360,000) | AID 602248, 2012; in the data active = activation above about 15%;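 also: untransfected CHO-K1 host cells lacking M1 receptor as counterscreen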
An asterisk follows results filed as active; / = not tested or not shown. This is a sample that favours compounds with a hit; in the whole collection about 2.3% have one here.

SMILES | M1 PAM | CHRM1 agonist | CHO-K1 Ca antag | M1 PAM parental | M1 antag | M1 ag parental
COC(=O)c1ccc(C23CC4(C2)[C@H](CN(C)[C@@H]4c2ccccc2)C3c2ccc(C(F)(F)F)cc2)cc1 (stereo not given in full) | -4.4 | -8.2 | 1.5 | -10.1 | 8.4 | 4.2
CCCCn1nnnc1C(c1ccccc1)N1CCN(c2cccc(C(F)(F)F)n2)CC1 (stereo not given) | / | / | -18.6 | 18.0 | / | 0.9
c1ccc(CCNc2ncnc3ccccc23)cc1 | -12.2 | -3.6 | 32.3* | -3.4 | 24.4 | 10.4
c1ccc(-c2cc3nc(NCc4cccs4)nc(NCc4ccc5occc5c4)c3s2)cc1 | 7.0 | -1.9 | -13.9 | 21.7 | -15.2 | 1.9
Cc1ccc(-c2c[n+](CC(=O)OCc3ccccc3)c3n2CCC3)cc1 | -9.2 | -8.1 | 3.3 | -0.9 | 6.0 | -0.3
Cc1ccc(S(=O)(=O)n2c(N)nc3ccccc32)cc1 | -27.0 | -8.5 | -19.6 | 15.9 | 98.0* | 2.3
CCOC(=O)c1c(C)[nH]c(C(=O)OCC(=O)N(CC(C)C)C2CCS(=O)(=O)C2)c1C (stereo not given) | -6.8 | -3.0 | -3.3 | 1.9 | 15.2 | 0.1
COc1cc(OC)c(C2=NOC(C(=O)Nc3ccc4c(c3)OCO4)C2)cc1Cl (stereo not given) | -1.6 | -2.7 | 0.4 | 2.3 | 5.2 | 17.7*
NS(=O)(=O)c1ccc(CCNC(=O)c2cccc(S(=O)(=O)N3CCc4ccccc43)c2)cc1 | 3.5 | -2.2 | -5.3 | 7.8 | -11.3 | 1.9
CN1CCN(C(=O)C(=O)c2cn(CC(=O)N3CCOCC3)c3ccccc23)CC1 | 3.4 | -3.2 | 1.7 | 8.9 | -10.1 | 0.7
CN1CCN(CC(=O)Nc2c(C(=O)c3ccccc3)oc3ccccc23)CC1 | -37.6 | -14.3 | -13.3 | 4.2 | 59.7* | 1.6
CCCCSc1nc2c(cc1C#N)CCC2 | 5.2 | -2.0 | -18.9 | 13.3 | -10.8 | 0.0
COc1ccc(S(=O)(=O)N2CCCCCC2)cc1C(=O)OCc1cccc(OC)c1OC | -6.2 | -1.9 | 4.1 | -8.3 | 9.8 | 0.3
Cc1cccc(OCc2n(CC(=O)OC3CC(C)CCC3C(C)C)c3ccccc3[n+]2C)c1 (stereo not given) | -31.2 | -6.9 | 13.5 | 13.8 | 38.4* | 8.8
Cc1ccc(S(=O)(=O)N2CCN(c3nc(-c4cccs4)nc4ccccc34)CC2)cc1 | 5.1 | -0.4 | 4.0 | 8.8 | -13.2 | 0.1
Cc1noc(C)c1S(=O)(=O)Nc1ccc2c(c1)CC(=O)N([C@H](C)CO)C[C@H](C)[C@H](CN(C)S(=O)(=O)c1ccc(F)cc1)O2 | -12.8 | -9.6 | -10.8 | 11.8 | 14.3 | 0.1
COc1ccccc1CNc1nc(NCc2ccccc2OC)c2sccc2n1 | -17.9 | -2.4 | 1.0 | 11.5 | 31.1* | 3.2
CCN(CC)CCNC(=O)c1ccc(NC(=O)c2c(C)nn(-c3ccc(F)cc3)c2Cl)cc1 | -33.4 | -9.7 | -0.6 | 2.9 | 100.7* | 3.0
Nc1[nH]n2c(=O)cc(-c3ccccc3)nc2c1N=Nc1ccccc1 | -1.1 | -3.8 | 21.2 | -10.4 | -1.2 | -0.2
Cc1ccc(S(=O)(=O)NCCC(=O)N2CCC(C(N)=O)CC2)cc1C | 23.5* | 1.5 | -11.3 | 7.3 | -20.5 | 1.5
CCOc1ccccc1C(=O)Nc1cc(C)ccc1NC(=O)c1ccco1 | 7.8 | 2.5 | -11.8 | 1.2 | -10.3 | 3.5
COc1ccc2cc(S(=O)(=O)N3CCCCCC3)ccc2c1 | -16.9 | -13.6 | 6.4 | -11.4 | 14.3 | 0.3
O=C(Nc1ccccc1)c1cc(S(=O)(=O)NCc2ccncc2)ccc1Cl | -5.3 | 7.5 | 23.7* | -12.2 | 20.4 | 13.5
CN(C)CCNc1nc(-c2ccccc2)nnc1C(F)(F)F | -2.1 | -0.4 | 45.6* | 2.3 | -18.4 | 5.6
CCOC(=O)C1CCN(c2ncnc3c(C)csc23)CC1 | -23.3 | 6.3 | 17.1 | -25.9 | 39.8* | 15.4*
SMILES | M1 PAM | CHRM1 agonist | CHO-K1 Ca antag | M1 PAM parental | M1 antag | M1 ag parental
COc1ccc(-c2cc(C(F)(F)F)nc(SCc3cccc(C(=O)O)c3)n2)cc1 | -0.2 | -6.7 | -12.4 | 11.1 | 5.3 | 0.2
CN(Cc1nccs1)C(=O)c1cc(COc2cccc3cnccc23)on1 | -9.8 | 4.2 | 15.5 | -14.9 | 23.5 | 16.2*
CCC(C(=O)Nc1ccc(C(=O)N2CCCC2)cc1)c1ccccc1 (stereo not given) | -7.6 | 17.9* | -3.4 | 2.1 | 13.2 | 10.9
Cc1cccc[n+]1CC(=O)Nc1ccc([N+](=O)[O-])cc1Cl | -11.8 | -5.5 | 9.5 | -4.5 | 35.7* | -0.3
O=C(c1cc(Cl)cc(Cl)c1)N1CCC2CC1c1cc(N3CCCCC3)ccc12 (stereo not given) | -33.5 | -10.9 | 2.1 | 8.5 | 69.7* | 0.0
O=C1CSC(c2ccccc2Br)N1c1ccc(Cl)cn1 (stereo not given) | -22.0 | -6.4 | -2.2 | 17.6 | 58.7* | 0.6
COc1c(Cl)c(=O)oc2ccc(Cl)cc12 | 7.2 | -6.0 | -17.3 | 15.9 | -12.9 | -0.1
CCOc1ccc(CN2CCC(Cc3ccccc3)CC2)cc1 | -28.8 | -8.4 | 2.3 | -10.7 | 58.5* | 1.1
C/C(=N\O)C(=O)NCc1ccncc1 | -7.5 | -3.0 | 25.0* | -9.8 | 3.0 | -0.1
FC(F)Sc1ccc(NC(=S)NCC2CCCCC2)cc1 | -16.3 | 1.2 | 16.9 | 5.5 | 30.8* | 13.0
COCCNC(=O)C1(C)CCCN(C(=O)c2c(-c3ccccc3)noc2C)C1 (stereo not given) | -2.5 | 0.0 | 5.0 | -9.4 | 1.6 | 0.1
COC(=O)C1CCCCN1C(=O)c1cc(COc2cccc3cnccc23)on1 (stereo not given) | -14.9 | 0.9 | 28.1* | -22.3 | 42.9* | 15.3*
CN1CCN(c2ccc(NC(=S)NC(=O)c3cccc4c(Br)cccc34)cc2)CC1 | -12.0 | -4.6 | -17.1 | 19.9 | 20.4 | 1.7
CC(=O)N(C)c1ccc(NCc2cc(=O)oc3cc(C)c(O)cc23)cc1 | 2.6 | -6.2 | -13.1 | 18.1 | 0.9 | 1.0
NS(=O)(=O)c1ccc(CCNC(=O)CNC(=O)c2ccc(F)cc2)cc1 | 1.2 | -0.7 | 6.3 | -9.2 | -3.5 | 0.1
COc1ccc(C(=O)NC(C(=O)NCc2ccccn2)C(C)C)cc1 (stereo not given) | -0.3 | -1.7 | 4.8 | 0.7 | 2.0 | -0.1
Cc1[nH][nH]c(=O)c1C=NCc1cccnc1 | 4.5 | -4.5 | 3.6 | 20.1 | 3.4 | 1.4
